An excerpt weighted towards active compounds, which were near 3.3% of everything screened.
PI5P4Ka inh – blocks human PI5P4K alpha kinase activity; PI5P4Kalpha enzyme, ADP-Glo luminescence, 60 min; stronger effect = lower value; AID 652105; max response, %; 330,000 compounds, 1.2% hits; P48426; active = max response of -50% or lower; inconclusive = between -30% and -50%; inactive = -30% or higher; also: value at the top dose of about 77 µM
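PI5P4Kalpha ADP-Glo assay; 5 microM ATP final; 60 min RT reaction; HEPES pH 7.4/EGTA/CHAPS, 5% DMSO; controls lacking substrate or enzyme; luminescent end-point.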
PLK1 PBD inh – blocks phosphopeptide binding to human PLK1 polo-box domain. P53350. Plk1 PBD binding of FITC phosphopeptide, fluorescence polarization. Potency, µM, usual class: inhibitors. 360,000 compounds, 2.8% hits. AID 720504; also: series mostly up to about 57 µM; nearly all actives have a fitted effect of over 65% in size
WRN helicase inh-1 – blocks human WRN helicase; Q14191; WRN helicase unwinding, fluorescent forked duplex, kinetic; Potency, µM (series often up to 114 µM), hits mostly inhibitors; 360,000 compounds, 0.46% hits; AID 651768; also: nearly all actives have a fitted effect of over 55% in size
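WRN at 20 nM final preincubated with compound 15 min at room temperature; reaction started with 100 nM fluorophore/quencher forked duplex oligonucleotide and 2 mM ATP final. Unwinding followed kinetically by red fluorescence (ex 525, em 598 nm).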
USP1 inh – blocks the human USP1/UAF1 deubiquitinase complex. O94782. recombinant USP1/UAF1, Ub-Rhodamine cleavage fluorescence. Potency, µM (doses to about 57.1 µM), most hits filed as inhibitors. 390,000 compounds, 0.23% hits. AID 743255; also: nearly all actives have a fitted effect of over 60% in size
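In this screen, compounds sit with the deubiquitinase complex (1nM) for 15 min at room temperature before Ub-Rho is added at 150nM final. Fluorescence rise is then followed for 6 reads every 60 seconds.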
USP2a inh – inhibitors of human ubiquitin-specific protease USP2a. USP2 core, Ub-CHOP2 coupled fluorogenic reporter, 485/531. 330,000 compounds, 0.01% hits. AID 463254. Potency, µM (series often up to 38.3 µM), actives largely listed as inhibitors
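Cell-free coupled assay: 10nM USP2 core preincubated 30min RT with compound in Tris-HCl pH 8.0/CaCl2/CHAPS buffer, then 25nM Ub-CHOP2 and 25nM reporter substrate; fluorescence (Ex 485/Em 531) read after 60min RT, normalized to NEM inhibition, concentration-response curves fitted.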
WRN helicase inh-2 – confirmation of human WRN helicase inhibitors; shares compounds with WRN helicase inh-1; WRN helicase DNA unwinding, fluorescence kinetic; Potency, µM (top dose mostly 57.1 µM), usual class: inhibitors; 610 compounds, 63% hits; also: nearly all actives have a fitted effect of over 65% in size
TO DNA binding – binds DNA, flagged in WRN inhibitor counterscreen; AID 720499; Potency, µM (titrated, usually from 57.1 µM), hits mostly inhibitors; shares compounds with WRN helicase inh-1; 610 compounds, 10% hits; thiazole orange DNA binding displacement, fluorescence;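 also: drop in dye fluorescence marks compound binding to DNA; nearly all actives have a fitted effect of over 60% in size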
BLM counter – counter-screen for WRN helicase inhibitors: human BLM helicase inhibition; shares compounds with WRN helicase inh-1; Potency, µM (highest dose often 57.1 µM), hits mostly inhibitors; Recombinant BLM helicase DNA unwinding, red fluorescence; 610 compounds, 60% hits; AID 720503; also: nearly all actives have a fitted effect of over 60% in size
ADP-Glo interf – interferes with ADP-Glo detection without enzyme present; shares compounds with PI5P4Ka inh; ADP-Glo detection counter-screen, luciferase luminescence, no enzyme; Potency, µM (highest dose often 76.9 µM), most hits filed as inhibitors; 1,100 tested, under 10 active; AID 743285
TbPYK inh – confirmation of Trypanosoma brucei pyruvate kinase inhibitors. shares compounds with PLK1 PBD inh. recombinant TbPYK, Kinase-Glo ATP luminescence. Potency, µM (highest dose often 76.9 µM), usual class: inhibitors. 890 compounds, 67% hits. AID 720569; also: nearly all actives have a fitted effect of over 70% in size
TbPYK ADP-Glo – TbPYK inhibition, orthogonal confirmation; recombinant TbPYK, ADP-Glo luminescence, 60 min; shares compounds with PLK1 PBD inh; Potency, µM (top dose mostly 76.9 µM), actives largely listed as inhibitors; 890 compounds, 62% hits; also: nearly all actives have a fitted effect of over 75% in size
A number is an active result; . = inactive; ? = inconclusive; / = no result given. Unless noted, calls follow the shape of the dose curve; as a rule, active = well fitted curve in the direction sought with a large enough effect; inconclusive = small, poorly fitted or top-dose-only effect, or another doubt; inactive = no such curve, though single readings can be large; an effect the other way counts as inactive or inconclusive.

SMILES	PI5P4Ka inh	PLK1 PBD inh	WRN helicase inh-1	USP1 inh	USP2a inh	TbPYK inh	TbPYK ADP-Glo	others
CCN1/C(=C/C=C/C2=[N+](CC)c3ccccc3C2(C)C)C(C)(C)c2ccccc21	?	.	4.7µM	25µM	/	/	/	WRN helicase inh-2=22µM;TO DNA binding=.;BLM counter=22µM
CN(C)c1cccc2c(C#N)ccc(N(C)C)c12	.	?	.	?	.	/	/
CCCCn1nnnc1C(c1ccnc2ccccc12)N1CCC2(CC1)C(=O)NCN2c1ccccc1 (configuration not stated)	.	.	.	/	/	/	/
COc1ccc(/C=C2\C(=O)NC(=S)N(C)C2=O)cc1C	-57	1.2µM	20µM	.	.	?	?
CC(C)c1ccc(NC(=O)N2C[C@H]3C[C@@H](C2)c2cccc(=O)n2C3)cc1	.	.	.	.	.	/	/
CSc1ncc(/C=C2/C(=O)NC(=O)N(C)C2=O)cn1	?	11µM	?	.	.	?	?
Cc1ccc2c(c1)N(C(=O)CCC(=O)N1CCC3(CC1)OCCO3)CCO2	.	.	.	.	.	/	/
CN1/C(=C\C=C\C2=[N+](C)c3ccc4ccccc4c3C2(C)C)C(C)(C)c2ccccc21	/	/	/	/	.	/	/
CCCCCn1c(=O)c(C(=O)Nc2ccccc2S(N)(=O)=O)c(O)c2ccccc21	-53	.	.	.	.	/	/	ADP-Glo interf=.
O=C1NC(=O)C(=Cc2ccc(N3CCOCC3)cc2)C(=O)N1	.	9.5µM	.	.	.	25µM	?
COc1cc(O)c(C(=O)O)c(-c2cc(O)c(O)cc2C)c1	.	?	.	.	.	2µM	10µM
CC1CCCC(NC(=O)CNC(=S)N2CC3CC(C2)c2cccc(=O)n2C3)C1C (configuration not stated)	.	.	.	.	.	/	/
C[C@]12CCC(=O)C=C1C=CC1C2CC[C@]2(C)C(=O)CCC12 (some centres not stated)	.	.	.	.	.	/	/
O=C1CC=C2C3CC4N(CCC45c4cc(O)c(O)cc4N1C25)CC3=CCBr (configuration not stated)	-70	5.3µM	28µM	?	/	7.9µM	13µM	WRN helicase inh-2=19µM;TO DNA binding=.;BLM counter=5.4µM
CN1CCN(C(=O)O[C@H]2c3nccnc3C(=O)N2c2ccc(Cl)cn2)CC1	.	.	.	.	.	/	/
Cc1cc(OCCN2CC2)c2ccccc2n1	/	/	/	/	.	/	/
Cc1ccc(N2C(=O)/C(=C/c3ccc(CN(CCC#N)S(C)(=O)=O)o3)C(=O)NC2=S)cc1C	/	/	/	/	.	/	/
Cc1cc(/C=C2\C(=O)NC(=O)N(Cc3ccccc3)C2=O)c(C)n1-c1ccc(Cl)c(C(=O)O)c1	-94	6µM	28µM	.	.	/	/	WRN helicase inh-2=6.8µM;TO DNA binding=.;BLM counter=1.9µM
COc1ccc(CCNCc2cccn2C)cc1OC	.	.	.	.	.	/	/
COc1ccc2c(c1)c(C(=O)O)c(C)n2CC(C)C	/	.	.	.	.	/	/
COCCNC(=O)N1[C@H]2CC[C@@H]1C(C(=O)OC)=C(c1ccc(OC)c(OC)c1)C2	.	.	.	.	.	/	/
CN1C(=O)C(=Cc2ccccc2Oc2ccc(Cl)cc2)C(=O)N(C)C1=O	?	4.7µM	45µM	.	.	/	/	WRN helicase inh-2=19µM;TO DNA binding=.;BLM counter=7.6µM
O=C1NC(=S)N(C2CC2)C(=O)/C1=C/c1ccc2c(c1)CCN2CCCCl	-74	1.5µM	3µM	.	.	6.3µM	?	WRN helicase inh-2=12µM;TO DNA binding=?;BLM counter=7.6µM
O=S(=O)(c1ccc(Cl)cc1)N1Cc2ccccc2-n2nncc2C1	.	.	.	.	/	/	/
COC1C(O)C(C)OC(OC2C(Oc3cccc4c(O)c5c(=O)oc6ccc(C)c7c(=O)oc(c34)c5c67)OC(C)C(O)C2O)C1O (configuration not stated)	.	.	?	.	/	/	/	WRN helicase inh-2=19µM;TO DNA binding=?;BLM counter=.
SMILES	PI5P4Ka inh	PLK1 PBD inh	WRN helicase inh-1	USP1 inh	USP2a inh	TbPYK inh	TbPYK ADP-Glo	others
O=C1NC(=O)N(Cc2ccc(F)cc2)C(=O)/C1=C\c1ccoc1	-93	2.7µM	32µM	.	.	/	/	WRN helicase inh-2=5.4µM;TO DNA binding=.;BLM counter=3µM
COc1ccc(N2C(=O)/C(=C/c3ccc(C)o3)C(=O)NC2=S)cc1	?	3µM	?	.	.	16µM	25µM
C1=NCCCN2CCCCC12 (configuration not stated)	.	.	.	.	/	/	/
Cc1ccc(/C=C2\C(=O)NC(=S)N(c3cccc(F)c3)C2=O)o1	-77	2.7µM	50µM	?	.	16µM	25µM
CC(=O)Nc1ccc(C=C2C(=O)NC(=O)NC2=O)cc1	?	.	?	.	/	16µM	18µM
CCOc1cc(C=C2C(=O)NC(=O)NC2=O)ccc1OCC(=O)N1CCOCC1	?	?	?	.	.	/	/	WRN helicase inh-2=.;TO DNA binding=.;BLM counter=.
CC1CN(c2ccc([N+](=O)[O-])c(N3CCCCC3)c2)CCN1 (configuration not stated)	.	.	.	.	.	/	/
O=C1NC(=O)C(=Cc2ccc(Sc3ccccc3)o2)C(=O)N1	-52	0.67µM	11µM	.	.	32µM	35µM
O=C1NC(=O)C(=Cc2c(Cl)cccc2Cl)C(=O)N1	?	4.7µM	35µM	.	/	25µM	35µM	WRN helicase inh-2=.;TO DNA binding=.;BLM counter=.
Cc1ccsc1/C=C1\C(=O)NC(=S)N(C)C1=O	-84	3µM	50µM	.	.	11µM	18µM
Cc1ccc(S(=O)(=O)Oc2ccccc2C=C2C(=O)N(C)C(=O)N(C)C2=O)cc1	?	6.7µM	45µM	.	.	/	/	WRN helicase inh-2=.;TO DNA binding=.;BLM counter=.
CC(C)NCC(O)c1ccc(C2CCCC2)cc1 (configuration not stated)	.	.	.	.	.	/	/	ADP-Glo interf=.
Cc1cc(OCC(=O)N2CCN(CC(=O)N3CCOCC3)CC2)c(C(C)C)cc1Cl	.	.	.	.	.	/	/
C=CCN1C(=O)/C(=C\c2ccc(N3CCOCC3)o2)C(=O)NC1=S	.	.	.	?	.	/	/
NC(N)=N/N=C/c1ccc(N2CCOCC2)cc1	.	.	.	.	.	/	/
CCCNC(=O)N1[C@H]2CC[C@@H]1C(C(=O)OC)=C(c1ccc(OC)c(OC)c1)C2	-85	.	.	.	.	/	/	ADP-Glo interf=.

Source: PubChem BioAssay (National Center for Advancing Translational Sciences (NCATS))
